# Source: PubChem
# Compounds with a hit are over-represented: about 5.7% of the library has one in this group of screens.
# NPSR antag: qHTS Assay for Antagonists of the Neuropeptide S Receptor: cAMP Signal Transduction; Potency, µM (doses to about 38.3 µM), for the others: at the highest dose activity change, negative = inhibition, actives largely listed as inhibitors; actives 1% (n = 220,000); Q6W5P4; AID 1461, 2008; CHO-NPSR cells, cAMP TR-FRET, antagonist mode; note: nearly all actives have a fitted effect of over 50% in size
# RORg inh: qHTS for inhibitors of ROR gamma transcriptional activity | Nuclear receptor ROR-gamma (Mus musculus), P51450 | Drosophila S2 Gal4-RORgamma UAS-luciferase reporter, 20 h | Potency, µM (titrated, usually from 53.6 µM), without a hit: at the top dose activity change, negative = inhibition, usual class: inhibitors | actives 5.4% (n = 310,000) | AID 2551, 2010; note: nearly all actives have a fitted effect of over 60% in size
# Target sequence (P51450 whole entry, looked up, the tested form may be a part): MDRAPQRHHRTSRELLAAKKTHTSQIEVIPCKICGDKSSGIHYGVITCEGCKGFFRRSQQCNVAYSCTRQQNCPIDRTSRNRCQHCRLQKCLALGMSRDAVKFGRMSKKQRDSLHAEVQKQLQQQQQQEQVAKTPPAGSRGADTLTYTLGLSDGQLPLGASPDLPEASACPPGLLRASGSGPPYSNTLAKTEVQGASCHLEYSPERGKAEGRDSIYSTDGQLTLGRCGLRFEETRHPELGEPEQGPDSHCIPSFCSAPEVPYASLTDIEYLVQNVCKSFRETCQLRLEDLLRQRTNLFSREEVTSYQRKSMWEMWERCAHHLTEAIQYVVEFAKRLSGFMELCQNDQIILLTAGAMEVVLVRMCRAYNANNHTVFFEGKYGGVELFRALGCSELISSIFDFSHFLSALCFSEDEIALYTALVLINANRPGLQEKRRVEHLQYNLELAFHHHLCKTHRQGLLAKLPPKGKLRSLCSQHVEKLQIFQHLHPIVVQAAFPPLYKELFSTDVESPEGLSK
#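 Stable Schneider cell line, Gal4 DNA-binding domain fused to ROR gamma, UAS-luciferase. Cmpd 1 hr RT → CuSO4 700 uM final → 20 hr RT → luciferase reagent 10 min → luminescence.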
# VP16 counter: VP16 counterscreen qHTS for inhibitors of ROR gamma transcriptional activity; Drosophila S2 Gal4-VP16 UAS-luciferase, luminescence, 20 h; Potency, µM (highest dose often 53.6 µM), without a hit: at the top dose activity, negative = inhibition, hits mostly inhibitors; actives 3.5% (n = 310,000); AID 2546, 2010;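 note: Gal4-VP16 expression switched on by copper sulfate through the metallothionein promoter; nearly all actives have a fitted effect of over 50% in size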
# B2AR arrestin: qHTS assay of beta-arrestin-biased ligands of beta2-adrenergic receptor; Beta-2 adrenergic receptor (Homo sapiens), P07550; beta-arrestin recruitment to beta2AR, cell-based reporter; Potency, µM (top dose mostly 46.1 µM), without a hit: at the highest dose activation, most hits filed as activators; actives 0.02% (n = 330,000);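 note: 0% = DMSO controls and full agonism = EC100 isoproterenol or metaproterenol; nearly all actives have a fitted effect of over 65% in size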
# Active calls of the source: *; ? = inconclusive; . = not tested or not shown; [ ] = another dose, or the depositor's remark. Calls come from the whole dose curve; as a rule, active = well fitted curve in the direction sought with a large enough effect; inconclusive = small, poorly fitted or top-dose-only effect, or another doubt; inactive = no such curve, though single readings can be large; an effect the other way counts as inactive or inconclusive. Unless noted, % is set by controls: 0 for no effect and ±100 for the full control effect; potency is the fitted concentration of half-maximal effect.
SMILES,NPSR antag,RORg inh,VP16 counter,B2AR arrestin
Cc1ccc2c(C)ccc(O)c2n1,-8%[46.1 µM],11µM*,?,0%
CNc1cc(C(F)(F)F)nc(-c2ccccn2)n1,-7%[46.1 µM],0.71µM*,13µM*,-2%
COc1cc(=O)n(C)c2c(OC[C@@H](O)C(C)(C)O)cccc12,.,14%[16.9 µM],4%[17 µM],.
Cc1ccc(C)c(OCc2nnc(N)s2)c1,0%[46.1 µM],13µM*,-13%,0%
CCCn1c(Nc2cccc(OC)c2)nc2ccccc21,.,-25%,7%,0%
COc1cc2cc3c4c(cc(OC)c(OC)c4c2cc1OC)CCN3C,.,2.8µM*,-6%,.
COc1ccc(N/N=C/c2c(C(=O)O)ccc3ccccc23)cc1,0%,1.4µM*,4.5µM*,3%
COc1ccc(-c2noc(CCC(=O)O)n2)cc1,5%,?,?,-2%
CCN(CC)S(=O)(=O)c1ccc(C(=O)Nc2nnc(CSC)o2)cc1,-1%,1.1µM*,4µM*,0%
Cc1cc(-c2ccccc2)c2c(=O)n(-c3ccccc3)[nH]c2n1,.,-32%,17%,-1%
O=C(NC(=S)NCc1ccccc1)c1ccccc1,-30%,3.2µM*,?,0%
CC(=O)Nc1ccc(S(=O)(=O)N2CCC(C(=O)N[C@@H](C)C(=O)NC3CCCC3)CC2)cc1,.,-8%,-5%,0%
CCN(CC)S(=O)(=O)c1cccc(NC(=O)c2ccc(-n3nc(C)cc3C)cc2)c1,-16%,?,-13%,-1%
COc1ccc(Cl)cc1NC(=S)Nc1ccccc1F,-10%,?,?,-2%
CC(=O)Nc1nc2ccccc2n1Cc1ccc(Cl)cc1,8%,1.1µM*,1.6µM*,0%
NNC(=O)c1cc(-c2cccs2)nc2ccccc12,-1%,20µM*,-27%,1%
CCn1ccnc1CNC(=O)c1ccc2oc(C(C)C)nc2c1,.,-27%,15%,1%
CN1CCN(c2ccnc(-c3ccoc3)n2)CC1,.,-1%,5%,.
CCCCN(Cc1ccco1)C(=O)Cn1ncc2c(=O)oc3ccc(C)cc3c21,-15%[46.1 µM],1.4µM*,-3%,0%
CCc1cc2c(=O)c(-c3ccc4c(c3)OCCO4)c(C)oc2cc1OS(C)(=O)=O,6%,-4%,20µM*,1%
CCNC(=S)NNC(=O)CCn1c2ccccc2c2ccccc21,-11%[46.1 µM],?,?,0%
COCCn1c(=O)c(C)nc2cncnc21,.,-2%,-6%,.
CCOC(=O)[C@@H]1[C@H]2COc3cc(OC)ccc3[C@@H]2N2C(=O)N(c3ccc(C)cc3)C(=O)[C@@]12C,.,5µM*,1%,-1%
O=C(COc1ccc([N+](=O)[O-])cc1)NNC(=S)NC(=O)c1ccc(Br)cc1,4%,3.2µM*,?,0%
O=C(NC(=S)Nc1cccc([N+](=O)[O-])c1)c1ccccc1,-5%,?,-6%,8%
SMILES,NPSR antag,RORg inh,VP16 counter,B2AR arrestin
CCOc1ccc(NC(=S)NCc2cccnc2)cc1,-34%,-14%,14%,0%
O=C(N/N=C/c1ccc[nH]1)c1sc2ccccc2c1Cl,-27%[46.1 µM],0.32µM*,0.56µM*,0%
O=C1S/C(=C/c2ccc(N3CCOCC3)o2)C(=O)N1Cc1ccc(F)cc1,-18%[46.1 µM],24%,-15%,0%
CC(C)c1ccc(/C=N/NC(=O)c2ccccc2Cl)cc1,28%,?,-2%,0%
Cn1c(/C(C#N)=C(\O)c2ccc(Cl)s2)nc2ccccc21,.,2µM*,4.5µM*,0%
O=C(Nc1nccs1)c1ccc(COc2ccc(Cl)cc2)o1,-17%[46.1 µM],13µM*,-29%,.
COc1cc2c(cc1NC(=S)NC(=O)/C=C/c1ccco1)oc1ccccc12,-6%,3.2µM*,5µM*,-2%
CCc1ccccc1NC(=S)NNC(=O)c1ccccc1Cl,-2%,?,-16%,-1%
CCOC(=O)N1C/C(=C\c2ccccc2)C(=O)/C(=C/c2ccccc2)C1,?,18µM*,?,?
CC(=O)NC(c1ccc2ccccc2c1)c1ccc2cccnc2c1O (stereo not drawn),.,5µM*,1.6µM*,4%
COc1ccc(N/C=C(\C=C\C#N)S(=O)(=O)c2ccccc2)cc1,.,5%,?,-1%
CN(C(=O)COC(=O)c1ccc(F)c(S(=O)(=O)N2CCOCC2)c1)C1CCS(=O)(=O)C1 (stereo not drawn),.,.,.,0%
CC(NC(=O)Cn1ncc(Cl)c(Cl)c1=O)C12CC3CC(CC(C3)C1)C2 (stereo not drawn),10µM*,13µM*,?,-1%
O=C(NC(=S)Nc1nc2c(s1)CCCC2)c1ccccc1,-54%,0.56µM*,0.63µM*,0%
CCC(=O)Nc1ccc(SC#N)cc1C,21%[46.1 µM],13µM*,?,4%
Cc1cc(=O)[nH]c(-n2nc(C)c(Oc3ccccc3O)c2C)n1,7%[46.1 µM],4.5µM*,11µM*,0%
CCc1ccc(S(=O)(=O)NC(=S)NC2CCCCC2)cc1,-5%,3.5µM*,5.6µM*,1%
C/C(=N\NC(=O)c1ccncc1)c1cc2ccccc2oc1=O,16%,7.9µM*,13µM*,0%
Brc1ccc(-c2cn3nc4c(nc3n2)CCCC4)cc1,-7%[46.1 µM],?,?,-1%
CNCC(=O)NC(CCCN=C(N)N)C(=O)NC(C(=O)NC(Cc1ccc(O)cc1)C(=O)NC(C(=O)NC(Cc1cnc[nH]1)C(=O)N1CCCC1C(=O)NC(C)C(=O)O)C(C)C)C(C)C (stereo not drawn),.,-3%,-9%,.
Cc1noc(C)c1C(=O)Nc1nnc(-c2ccccc2)s1,-2%[46.1 µM],11µM*,?,1%
CN(C)CCCN(C(=O)c1ccc(S(=O)(=O)N2CCc3ccccc3C2)cc1)c1nc2ccc(F)cc2s1,.,?,11µM*,13%
C/C(=N\S(=O)(=O)c1ccc(C)cc1)NC(=S)Nc1ccccc1,-27%,11µM*,-13%,0%
C=C1c2cccc(O)c2C(O)=C2C(=O)[C@@]3(O)C(O)=C(C(N)=O)C(=O)[C@@H](N(C)C)[C@@H]3[C@@H](O)[C@H]12,.,20%[2.98 µM],-6%[17 µM],.
CCN(CC)c1ccc(NC(=O)Nc2cccc(C(C)=O)c2)cc1,-23%[46.1 µM],7.9µM*,?,.
SMILES,NPSR antag,RORg inh,VP16 counter,B2AR arrestin
CC(C)C[C@H](N)C(=O)N[C@H](C(=O)N[C@@H](CCCN=C(N)N)C(=O)N[C@H](CS)C(=O)NCC(=O)N[C@@H](CCCCN)C(=O)N[C@@H](Cc1cnc[nH]1)C(=O)N[C@@H](CO)C(=O)N[C@@H](CCCN=C(N)N)C(=O)O)C(C)C,.,3%,-1%,.
CC1=CC(C)(C)Nc2ccc(OC(=O)CN3C(=O)c4cccc5cccc(c45)C3=O)cc21,1%[46.1 µM],-38%,-20%,9%
Cc1ccn2c(c1)nc(=S)n2C(=O)c1ccccc1,-45%,4µM*,2.5µM*,-1%
Cc1ccc(CNCC2CCCO2)s1 (stereo not drawn),13%[46.1 µM],7%,-12%,-1%
CC(C)(C)c1ccc(NC(=O)COc2ccc(-n3ccnc3)cc2)cc1,?,10µM*,-13%,0%
CCCC(C)NC(=O)c1sc2nc3n(c(=O)c2c1C)CCC3 (stereo not drawn),4%,29%,23%,0%
COc1ccccc1NC(=O)c1cc2ccccc2o/c1=N\O,-18%[46.1 µM],?,-26%,4%
CC(C)Cn1c(=S)[nH]c2cc(Cl)ccc21,-23%,1.6µM*,?,3%
Cc1cccc(Sc2ccc([N+](=O)[O-])cc2[N+](=O)[O-])n1,0%,-36%,-26%,-2%
CSc1cccc(NC(=S)N(CCCN2CCCC2)Cc2cccs2)c1,-23%,?,1%,0%
O=c1cc(-c2cccc(F)c2)[nH]c2cc(F)ccc12,.,0%[96.6 µM],8%[96.6 µM],.
CCc1cc(-c2n[nH]c(=S)n2-c2cccc(C)c2)cs1,?,0.32µM*,0.56µM*,0%
COc1ccccc1-c1ccc(NC2CCCC2)nn1,-5%,-8%,-5%,0%
